Test in all cases: NCI-60 one-dose screen, 48 h (100 = growth as untreated, 0 = no growth, -100 = all killed)
Common to all, as to settings: 10 µM unless noted

The test system of experiment [1] is HCT-15 colon.
For experiment [2], the system named is HT29 colon.
For experiment [3], the system named is SNB-75 CNS.
Experiment [4] has as its system SNB-19 CNS.
The test system of experiment [5] is U251 CNS.
The subject of experiment [6] is PC-3 prostate.
For experiment [7], the system named is SK-MEL-5 melanoma.
Experiment [8] has as its system UACC-62 melanoma.
Experiment [9] relates to SK-MEL-28 melanoma.
The subject of experiment [10] is LOX IMVI melanoma.

The panel holds about 83,000 compounds, 20% with a hit somewhere; the sample as a whole holds those more often.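 Assay: single dose, 48 h. Readout: percent growth (0 = no net growth; negative = cell death). Active: <10.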 Unmarked numbers belong to inactive results. The source made the active and inactive calls.

As to `COc1ccc(-c2cc(-c3cn(-c4cccc(Cl)c4)nc3-c3ccc(OC)cc3)[nH]c(=S)n2)cc1`, the growth in experiment [1] was 95.4%; in [2] it was 20.6%; in experiment [3], 102%; in [4] it was 81.6%; in experiment [5] it was 72.6%; in experiment [6], 67.3%. Further, the figures for the growth in experiment [7], in [8] and in experiment [9] were 88.5%, 88% and 95.5%, respectively.
Regarding `CCCCCc1c(C)[nH]c(/C=C2\N=C(c3ccc[nH]3)C=C2Oc2ccc(OC)cc2)c1C`, the growth in [1] was -93.8% [100 µM] (active); in experiment [2] it was -64% [100 µM] (active); in experiment [3] it was -91.6% [100 µM] (active); in experiment [4], -83.1% [100 µM] (active); in experiment [6], -25.7% [100 µM] (active); in experiment [7] it was -73.6% [100 µM] (active). Also, the growth was -93.5% [100 µM] (active) in [8], -71.9% [100 µM] (active) in [10] and -86.9% [100 µM] (active) in [9].
As for `CC(=O)Oc1ccccc1C(=O)Nc1ncc([N+](=O)[O-])s1`, the growth is 32.3% in experiment [1]; 44.9% in experiment [2]; 46.4% in experiment [3]; 41.7% in experiment [4]; 39.2% in [5]; 10.1% in experiment [6]. Moreover, the growth in [7] is 22.8%; in experiment [8], 1.31% (active); in experiment [9], 49.3%.
Take `O=C(Nc1ccccc1)c1cc2ccccc2s1`: the growth in [1] is 63.9%; in experiment [2], 104%; in [3], 92.9%; in experiment [4] it was 99.7%; in [5], 89.4%; in experiment [6], 82%. Moreover, the growth in [7] is 56.7%; in experiment [8], 67.1%; in [9], 107%.
As for `Cc1cc2nc(CN)[nH]c2cc1C`, the growth is 109% in experiment [1]; 51.3% in experiment [2]; 92% in experiment [3]; 102% in experiment [4]; 100% in [5]; 99.8% in experiment [6]. The figures for the growth in experiment [7], in experiment [8] and in experiment [9] were 104%, 113% and 108%, respectively.
On to `COc1ccc(C(=O)OC2C(OC3C(O)COC(O[C@H]4C[C@H]5[C@@H]6CC=C7C[C@@H](O)CC[C@]7(C)[C@H]6CC[C@]5(C)[C@H]4[C@H](C)C(=O)CCC(C)C)C3OC(N)=O)OCC(O)C2O)cc1` (stereo not given in full), for which the growth in experiment [1] is 6.08% (active); in experiment [2], 4.99% (active); in experiment [3], -10% (active); in experiment [4], -28.2% (active); in [5], -53.3% (active); in experiment [6], -28.1% (active). In addition, the growth in [7] is -86.8% (active); in experiment [8] it was -57.7% (active); in experiment [9], -59.1% (active).
`COc1ccc(C(=O)C(CN(C)C)c2ccc(OC)cc2)cc1` (stereo not given): the growth in [1] was 30.4%; in experiment [2], 13.2%; in [3], 64.7%; in experiment [4] it was 90.7%; in [6], 39.1%; in experiment [7], 95.5%. The growth was 32.1% in experiment [8], 31.3% in experiment [10] and 79% in experiment [9].
With `COc1cc(C2CC(c3ccccc3)=NN2C=O)ccc1Oc1nc2c(c(=O)n(C)c(=O)n2C)n1C` (stereo not given), the growth in [1] is 87.9%; in experiment [2] it was 69.9%; in experiment [3], 92%; in experiment [4], 61.9%; in experiment [6], 72.8%; in experiment [7], 59.2%. Moreover, the growth in experiment [8] is 86.2%; in [10], 55%; in [9], 95.1%.
`FC(F)(F)c1cc(-c2nnc3n2N=C(Cl)CS3)cc(C(F)(F)F)c1`: the growth was 96.8% in experiment [1]; 113% in experiment [2]; 107% in experiment [4]; 96.2% in experiment [6]; 98.9% in experiment [7]; 101% in [8]. Besides, the growth in experiment [10] is 77.1%; in experiment [9], 134%.
For the compound `Clc1ccc(-c2cnc3c(-c4ccnc(N5CCNCC5)c4)cnn3c2)cc1`, the growth is -22.9% (active) in experiment [1]; -7.81% (active) in [2]; -68.6% (active) in experiment [3]; 3.09% (active) in [4]; 15.2% in experiment [6]; 73.8% in [7]. Moreover, the growth was -66.8% (active) in [8], -80.9% (active) in experiment [10] and -82.8% (active) in [9].
Take `COc1cc(C2CC(c3ccc(Cl)cc3)=NN2C(C)=O)ccc1Oc1nc2c(c(=O)n(C)c(=O)n2C)n1C` (stereo not given): the growth in experiment [1] was 88.5%; in experiment [2], 73.8%; in [3], 75%; in [4], 59.8%; in [6], 75.6%; in experiment [7], 55.6%. Also, the growth in [8] is 75.9%; in experiment [10], 64.5%; in experiment [9], 86.6%.
As for `C=CCOc1ccc2c(C)cc(=O)oc2c1`, the growth in [1] is 101%; in experiment [2], 94.9%; in [3] it was 111%; in experiment [4], 122%; in experiment [6], 93%; in experiment [7], 108%. The values for the growth in experiment [8], in experiment [10] and in experiment [9] were 105%, 105% and 113%, respectively.
Turning to `COc1ccc2nc3ccccc3c(NCc3ccc(Cl)cc3)c2c1`, the growth was 5.04% (active) in experiment [1]; -2.29% (active) in experiment [2]; 57.6% in experiment [3]; 26.4% in experiment [4]; 19.5% in experiment [6]; 11.7% in experiment [7]. For the same compound, the growth in [8] was 64.7%; in experiment [10] it was -86.3% (active); in [9], 7.07% (active).
With `COc1cc([N+](=O)[O-])cc(OC)c1OC`, the growth was 107% in experiment [1]; 96% in experiment [2]; 92.2% in [3]; 114% in experiment [4]; 94.9% in experiment [6]; 113% in [7]. Moreover, the values for the growth in [8], in [10] and in experiment [9] were 101%, 100% and 104%, respectively.

For the origin of these results see PubChem BioAssay (NCI).
